PLK1 kinase inh: inhibitors of human PLK1 kinase. P53350. recombinant PLK1 kinase, TR-FRET peptide phosphorylation. inhibition, % at 10 µM. actives 0.53% (n = 97,000);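 active = inhibition of 50% or more in the single-concentration screen; inactive = inhibition below 50%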;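 note: 0% = DMSO max control and 100% = H-89 dihydrochloride min control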
CYP2C9 inhib: blocks human cytochrome P450 2C9 | P11712 | CYP2C9 Supersomes, luciferin-H conversion, luminescence | inhibition, % at 5 µM | actives 20% (n = 96,000);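 active = blocking of liver enzyme CYP2C9 beyond about 50% at 5 µM, limit read from the data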
Target sequence (P11712 whole entry, looked up): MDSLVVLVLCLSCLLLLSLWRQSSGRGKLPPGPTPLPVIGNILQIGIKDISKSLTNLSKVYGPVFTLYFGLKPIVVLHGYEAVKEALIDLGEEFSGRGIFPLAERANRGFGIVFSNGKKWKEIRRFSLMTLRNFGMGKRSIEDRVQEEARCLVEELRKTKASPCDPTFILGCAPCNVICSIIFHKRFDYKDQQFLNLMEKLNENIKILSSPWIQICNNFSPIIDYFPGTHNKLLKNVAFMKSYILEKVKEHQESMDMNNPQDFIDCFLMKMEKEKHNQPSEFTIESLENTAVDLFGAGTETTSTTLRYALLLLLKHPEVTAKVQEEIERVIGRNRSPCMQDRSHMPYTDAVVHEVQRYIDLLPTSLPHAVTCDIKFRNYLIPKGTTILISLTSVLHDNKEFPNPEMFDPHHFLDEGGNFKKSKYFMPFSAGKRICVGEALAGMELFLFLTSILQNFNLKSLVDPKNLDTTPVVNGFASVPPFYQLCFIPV
CYP2C19 act: cytochrome P450 2C19 (human) activation | recombinant CYP2C19, luciferin-H EGE luminescence; stronger effect = higher value; 0 = fully inhibited enzyme, 1 = untreated enzyme | 96,000 tested, under 10 active | activation factor at 5 µM | P33261 | AID 1025;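 active = activation factor of at least 2 at 5 µM in the primary screen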;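 note: 0 = wells with 2.5 mM tranylcypromine and 1 = vehicle-only wells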
CYP2C9 activ: increases human cytochrome P450 2C9 activity; recombinant CYP2C9, luciferin-H conversion, luminescence; stronger effect = higher value; factor 1 = untreated enzyme, 0 = blocked; activation factor at 5 µM; AID 1024; actives 1.4% (n = 96,000);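 active = activation factor of 2 or more for CYP2C9 at a 5 µM dose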;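 note: 0 = sulfaphenazole-blocked wells and 1 = vehicle-only wells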
CYP2C19 inh: blocks human cytochrome P450 2C19. P33261. CYP2C19 Supersomes, luciferin-H EGE luminescence, 30 min. inhibition, % at 5 µM. actives 21% (n = 96,000). AID 778;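 active = CYP2C19 inhibition above a set limit at 5 µM in the primary screen, cut at about 50% in these data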;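 note: plate controls were negative control wells for no effect and 2.5 mM tranylcypromine positive control for full effect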
PLK1 PBD inh: Plk1 (human) PBD binding inhibition; P53350; Plk1 PBD phosphopeptide binding, fluorescence polarization; inhibition, %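 (tested at about 20 µM)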; actives 0.13% (n = 97,000); in the data active = inhibition above about 34%, passing the limit was not always enough
Numbers without * were called inactive. This is a sample that favours compounds with a hit; in the whole collection about 28% have one here.

What do the screens show for `CCOC(=O)COn1c(-c2cccc(Cl)c2)nc2ccc([N+](=O)[O-])cc21`?
PLK1 kinase inh: 5; CYP2C9 inhib: 3; CYP2C19 act: 1; CYP2C9 activ: 1; CYP2C19 inh: -3; PLK1 PBD inh: -6

How did N#Cc1c(N)oc(-c2ccco2)c1-c1ccco1 do in these assays?
PLK1 kinase inh: 2; CYP2C9 inhib: 64*; CYP2C19 act: 0.8; CYP2C9 activ: 0.4; CYP2C19 inh: 22; PLK1 PBD inh: 8

Results for NCC(O)COCCC12CC3CC(CC(C3)C1)C2 (stereo not given) ?
CYP2C9 inhib: 25; CYP2C19 act: 0.1; CYP2C9 activ: 0.7; CYP2C19 inh: 88*

Results for Cc1cc(/C=C(\C#N)C(=O)Nc2ccccc2)c(C)n1-c1ccc2c(c1)OCO2 ?
PLK1 kinase inh: -3; CYP2C9 inhib: 23; CYP2C19 act: 1; CYP2C9 activ: 0.8; CYP2C19 inh: -1; PLK1 PBD inh: -1

Results for CCOc1ccccc1NC(=O)C1CCCN(C(=O)NCc2ccccc2)C1 (stereo not given) ?
PLK1 kinase inh: -8; CYP2C9 inhib: -78; CYP2C19 act: 0.5; CYP2C9 activ: 1.8; CYP2C19 inh: 51*; PLK1 PBD inh: -20

Results for O=C(C1Cc2ccccc2CN1S(=O)(=O)c1cccs1)N1CCCCC1 (stereo not given) ?
PLK1 kinase inh: -7; CYP2C9 inhib: 8; CYP2C19 act: 0.7; CYP2C9 activ: 0.9; CYP2C19 inh: 26; PLK1 PBD inh: -11

Results for CCOC(=O)CCc1c(C)c2ccc(OCC(=O)OC(C)C)cc2oc1=O ?
PLK1 kinase inh: -11; CYP2C9 inhib: 25; CYP2C19 act: 0.9; CYP2C9 activ: 0.8; CYP2C19 inh: 12; PLK1 PBD inh: 22

What do the screens show for `Cc1ccc(NC(=O)CS(=O)CC(=O)NC(C)CCc2ccco2)cc1Cl` (stereo not given)?
PLK1 kinase inh: -10; CYP2C9 inhib: 16; CYP2C19 act: 0.7; CYP2C9 activ: 0.8; CYP2C19 inh: 34; PLK1 PBD inh: 4

What do the screens show for `CCOC(=O)C1CCN(C(=O)Nc2ccc3snnc3c2)CC1`?
PLK1 kinase inh: -8; CYP2C9 inhib: 28; CYP2C19 act: 0.5; CYP2C9 activ: 0.7; CYP2C19 inh: 51*; PLK1 PBD inh: 15

What do the screens show for `COc1ccc(CCNC(=O)CN2CCN(c3cccc(Cl)c3)CC2)cc1OC`?
PLK1 kinase inh: -15; CYP2C9 inhib: 25; CYP2C19 act: 1; CYP2C9 activ: 0.7; CYP2C19 inh: 3; PLK1 PBD inh: 21

Results for O=C(C(c1ccccc1)c1ccccc1)N1CCN(Cc2ccncc2)CC1 ?
PLK1 kinase inh: -2; CYP2C9 inhib: 88*; CYP2C19 act: 0.6; CYP2C9 activ: 0.1; CYP2C19 inh: 44; PLK1 PBD inh: -6

Results for COc1ccccc1S(=O)(=O)Cc1ccc(C(=O)N2CCN(c3ccccc3)CC2)o1 ?
PLK1 kinase inh: -6; CYP2C9 inhib: 22; CYP2C19 act: 0.8; CYP2C9 activ: 0.8; CYP2C19 inh: 24; PLK1 PBD inh: 8

How did CCOC(=O)c1c(C)[nH]c(C(=O)OCC(=O)Nc2cc(Cl)ccc2OC)c1C do in these assays?
PLK1 kinase inh: -2; CYP2C9 inhib: 17; CYP2C19 act: 1; CYP2C9 activ: 0.8; CYP2C19 inh: 4; PLK1 PBD inh: -4

Results for COc1ccc(NC(=O)Cc2nnc(SCC(=O)Nc3cc(C)ccc3OC)n2C)cc1 ?
PLK1 kinase inh: -13; CYP2C9 inhib: -16; CYP2C19 act: 0.1; CYP2C9 activ: 1.2; CYP2C19 inh: 95*; PLK1 PBD inh: 0

What do the screens show for `CCCCC(=O)Nc1ccc(F)c(Cl)c1`?
PLK1 kinase inh: -5; CYP2C9 inhib: -12; CYP2C19 act: 0.7; CYP2C9 activ: 1.1; CYP2C19 inh: 28; PLK1 PBD inh: 4

How did COc1ccc(CNC(=O)/C=C/c2cc([N+](=O)[O-])ccc2OC(F)F)cc1OC do in these assays?
PLK1 kinase inh: -17; CYP2C9 inhib: -108; CYP2C19 act: 0.7; CYP2C9 activ: 2.1*; CYP2C19 inh: 29; PLK1 PBD inh: -9

What do the screens show for `COC(=O)Nc1ccc(S(=O)(=O)N2CCCc3ccccc32)cc1`?
PLK1 kinase inh: -7; CYP2C9 inhib: 46; CYP2C19 act: 1.1; CYP2C9 activ: 0.5; CYP2C19 inh: -6; PLK1 PBD inh: -3

Results for O=C(CN1CCN(CC(=O)Nc2ccccc2Cl)CC1)Nc1ccc2c(c1)OCCO2 ?
PLK1 kinase inh: -12; CYP2C9 inhib: 51*; CYP2C19 act: 0.1; CYP2C9 activ: 0.5; CYP2C19 inh: 91*; PLK1 PBD inh: 4

How did Cc1cc(Cl)ccc1NC(=O)CSc1nnc(-c2ccncc2)n1Cc1ccco1 do in these assays?
PLK1 kinase inh: -8; CYP2C9 inhib: 90*; CYP2C19 act: 0.1; CYP2C9 activ: 0.1; CYP2C19 inh: 86*; PLK1 PBD inh: 7

What do the screens show for `O=C(Nc1cccc(C(F)(F)F)c1)c1cnc2n(c1=O)CCS2`?
PLK1 kinase inh: -20; CYP2C9 inhib: -53; CYP2C19 act: 1; CYP2C9 activ: 1.5; CYP2C19 inh: -1; PLK1 PBD inh: 25

Results for CCOC(=O)C1=NN(c2ccccc2C)C2=NC(C)=C(C(=O)OC)C(c3cccs3)N12 (stereo not given) ?
PLK1 kinase inh: 1; PLK1 PBD inh: -8

How did CCOc1ccccc1NC(=O)Cc1coc2cc(C)ccc12 do in these assays?
PLK1 kinase inh: -6; CYP2C9 inhib: 90*; CYP2C19 act: 0.1; CYP2C9 activ: 0.1; CYP2C19 inh: 95*; PLK1 PBD inh: 5

What do the screens show for `CCOC(=O)CN1NC2(CCCC(C)C2)NC1=S` (stereo not given)?
PLK1 kinase inh: -1; CYP2C9 inhib: -4; CYP2C19 act: 0.4; CYP2C9 activ: 1; CYP2C19 inh: 61*; PLK1 PBD inh: -3

What do the screens show for `COc1ccc(C(=O)N2CCN(S(=O)(=O)c3ccc(Cl)cc3)CC2)cc1OC`?
PLK1 kinase inh: -8; CYP2C9 inhib: 20; CYP2C19 act: 1.1; CYP2C9 activ: 0.8; CYP2C19 inh: -7; PLK1 PBD inh: 6

What do the screens show for `O=S(=O)(Nc1nc2ccccc2s1)c1ccc(Br)s1`?
PLK1 kinase inh: -15; CYP2C9 inhib: 96*; CYP2C19 act: 0.2; CYP2C9 activ: 0; CYP2C19 inh: 81*; PLK1 PBD inh: -2

How did CCCNC(=O)N1CCN(c2ncccn2)CC1 do in these assays?
PLK1 kinase inh: 7; PLK1 PBD inh: -14

What do the screens show for `S=c1[nH]nc(Cc2ccccc2)n1Cc1ccco1`?
PLK1 kinase inh: -12; CYP2C9 inhib: 39; CYP2C19 act: 0.3; CYP2C9 activ: 0.6; CYP2C19 inh: 71*; PLK1 PBD inh: -3

How did Cc1c(Cl)cnc(NC(=O)COC(=O)C(NC(=O)c2ccco2)C(C)C)c1Cl (stereo not given) do in these assays?
PLK1 kinase inh: -14; CYP2C9 inhib: 50; CYP2C19 act: 0.2; CYP2C9 activ: 0.5; CYP2C19 inh: 77*; PLK1 PBD inh: -12

How did Cc1c(NS(C)(=O)=O)c(=O)n(-c2ccccc2)n1C do in these assays?
CYP2C9 inhib: -1; CYP2C19 act: 1.1; CYP2C9 activ: 1; CYP2C19 inh: -7

Compound activity as filed in PubChem.
